Results on 40 compounds are retold here after PubChem BioAssay (Tox21).

Records with an inconclusive call do not appear. Where a call stands in place of a potency, no number is given. A structure can be active in one record and inactive in another. Calls of active or inactive are those of the source. Calls come from the whole dose curve; as a rule, active = well fitted cell-killing curve with a large enough effect in the repeat runs; inconclusive = weak or mixed curves, or effect the other way; inactive = no such curve, though single readings can be large or run the other way.
Potency is the fitted concentration of half-maximal effect.

This assay in a line: qHTS assay to identify small molecule agonists of the farnesoid-X-receptor (FXR) signaling pathway - cell viability counter screen (AID 743218). Note: nearly all actives have a fitted effect of over 45% in size. The settings on record: FXR-bla HEK293T viability, CellTiter-Glo luminescence, 16 h; series mostly up to 62.6 µM. The text has this: U.S. Tox21 Program National Center for Advancing Translational Sciences [NCATS] NIH Chemical Genomics Center [NCGC] U.S. Environmental Protection Agency [EPA] National Institutes of Environmental Health Sciences [NIEHS] National Toxicology Program [NTP] U.S. Food and Drug Administration [FDA] Tox21 Assay Overview: The farnesoid-X-receptor (FXR), a nuclear hormone receptor, is highly expressed in liver, intestine, kidney and adrenal cortex. Natural ligands of FXR are the bile acids (Cholic acid, Chenodeoxy cholic acid etc). FXR is an important regulator of diverse metabolic pathways, including the bile acid homeostasis, lipid and glucose metabolisms. FXR regulates the expression of target genes by binding either as a monomer or as a heterodimer with the retinoid X receptor (RXR). Numerous studies have reported that FXR exerts protective function during cholestasis, diabetes, liver regeneration, and cancer. To identify compounds that activate FXR signaling, GeneBLAzer FXR-UAS-bla HEK 293T cell line (Invitrogen, Carlsbad, CA) containing a beta-lactamase reporter gene under the control of a UAS response element was used to screen the Tox21 10K compound library. The cytotoxicity of the Tox21 compound library against the FXR-bla cell line was tested in parallel by measuring the cell viability using CellTiter-Glo assay in the same wells.
Tox21 Assay Protocol Summary: FXR-bla cells were dispensed at 5000 cells/5uL/well in 1536-well black wall/clear bottom plates using a Multidrop Combi (Thermo Fisher Scientific, Waltham, MA) dispenser. After the assay plates were incubated at 37 C and 5% CO2 for 5 h, 23 nL of compounds dissolved in DMSO, positive controls or DMSO only was transferred to the assay plate by a Pintool station (Kalypsys, San Diego, CA). The assay plates were incubated at 37C for 16 h. After 1 uL of LiveBLAzerTM B/G FRET substrate was added using a Bioraptr Flying Reagent Dispenser (FRD) workstation (Beckman Coulter, Indianapolis, IN), the plates were incubated at room temperature for 2 h, and fluorescence intensity was measured by an Envision plate reader (PerkinElmer, Shelton, CT). For cell viability readout that measures cytotoxicity, 4uL/well of CellTiter-Glo reagent was added into the assay plates using a Bioraptr FRD. After 30 min incubation at room temperature, the luminescence intensity in the plates was measured using a ViewLux plate reader (PerkinElmer).
(In general: In qHTS, concentration-response curves come from the screen itself.)
Turning to `CO[C@@H]1[C@H](OC(=O)NC(=O)CCl)CC[C@]2(CO2)[C@H]1[C@@]1(C)O[C@@H]1CC=C(C)C`, the Potency was 0.0021 µM (active). For `CCCCN(N=O)C(=N)N[N+](=O)[O-]` the value was “inactive”. On to `Brc1ccc(Oc2ccccc2)cc1`, for which the Potency result is “inactive”. As for `O=[N+]([O-])c1ccc(F)c([N+](=O)[O-])c1`, the Potency was 2.21 µM (active). On to `OC(c1ccc(Cl)cc1)(c1ccc(Cl)cc1)c1cccnc1`, for which the Potency result was “inactive”. Regarding `CN1C(=O)NC(=O)C(C)(C2=CCCCC2)C1=O` (stereo not given), the Potency result is “inactive”. For the compound `COP(=O)(OC)O/C(=C/Cl)c1cc(Cl)c(Cl)cc1Cl`, the Potency result is “inactive”.

Turning to `Clc1ccc(C2(Cn3cncn3)CC(Br)CO2)c(Cl)c1` (stereo not given), the Potency result is “inactive”. As for `O=Cc1ccc2c(c1)OCO2`, the Potency result is “inactive”. For `CCOC(=O)[C@]1(c2ccccc2)Oc2ccccc2[C@@H]1N` the value was “inactive”. Next, `O=C(O)C(F)(F)C(F)(F)C(F)(F)C(F)(F)C(F)(F)C(F)(F)C(F)(F)C(F)(F)C(F)(F)F`: “inactive”; `CN(C)c1ccc(N(C)C)cc1`: “inactive”; `C(=NC1CCCCC1)=NC1CCCCC1`: 11 µM (active). Next, `O=Cc1ccc(Cl)cc1Cl`: “inactive”; `O=C(OC1CCCCC1)c1ccccc1C(=O)OC1CCCCC1`: “inactive”. Regarding `Cn1sc(Cl)cc1=O`, the Potency entry is “inactive”.

Consider `CC(C)N(C(=O)COc1nnc(C(F)(F)F)s1)c1ccc(F)cc1`, for which the Potency entry is “inactive”. As to `CNP(=O)(OC)Oc1ccc(C(C)(C)C)cc1Cl` (stereo not given), the Potency result is “inactive”. Take `Cc1ccc(-c2c(Cl)nc(C#N)n2S(=O)(=O)N(C)C)cc1`: the Potency result was “inactive”. With `O=C(O)C(F)(F)C(F)(F)C(F)(F)C(F)(F)C(F)(F)C(F)(F)C(F)(F)C(F)(F)C(F)(F)C(F)(F)F`, the Potency entry was “inactive”. On to `O=C(O)COc1ccc(Cl)cc1`, for which the Potency entry is “inactive”. For `CCOP(=S)(OCC)SCn1nnc2ccccc2c1=O` the value was 43.6 µM (active); for `O=C(NC(=O)c1c(F)cccc1F)Nc1cc(Cl)c(Oc2ncc(C(F)(F)F)cc2Cl)c(Cl)c1`, 37.3 µM (active). Take `Cl/C=C\C[N+]12CN3CN(CN(C3)C1)C2`: the Potency result is “inactive”. On to `COC1=CC(=O)O[C@@H](CCc2ccccc2)C1`, for which the Potency entry was “inactive”. With `CC1Sc2c(C(=O)O)c(=O)c3cc(F)c(N4CCNCC4)cc3n21` (stereo not given), the Potency result is “inactive”.

Take `O=C(NCc1cccnc1)Nc1ccc([N+](=O)[O-])cc1`: the Potency result was “inactive”. `Nc1nc(N)nc(N)n1`: the Potency result is “inactive”. Turning to `CC(=O)[C@H]1CC[C@H]2[C@@H]3CC[C@H]4C[C@](C)(O)CC[C@]4(C)[C@H]3CC[C@]12C`, the Potency result is “inactive”. Regarding `Clc1cc(C(Cl)(Cl)Cl)cnc1Cl`, the Potency entry was “inactive”. For the compound `CC(C)(Cl)[N+](=O)[O-]`, the Potency entry was “inactive”. For `NC(=O)CI` the value was “inactive”. Take `CCCCNP(N)(N)=S`: the Potency entry is “inactive”.

On to `CCOP(=O)(OCC)SCCSCC`, for which the Potency entry is “inactive”.

As to `[CH3][Sn]([CH3])([Cl])[Cl]`, the Potency was 55.9 µM (active) and inactive.

As to `O=C(CBr)c1ccccc1`, the Potency entry was “inactive”. For the compound `CCCN(CC1CC1)c1c([N+](=O)[O-])cc(C(F)(F)F)cc1[N+](=O)[O-]`, the Potency result is “inactive”. `O=C(C(Cl)(Cl)Cl)C(Cl)(Cl)Cl`: the Potency entry was “inactive”. Next, `COC(=O)C(C)N(C(=O)Cc1ccccc1)c1c(C)cccc1C` (stereo not given): “inactive”; `ClCCCCBr`: “inactive”.
